We go through 8 compounds from PubChem BioAssay (NCI).

Compounds without any hit were thinned out: in the full panel of roughly 83,000, 20% have a hit.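 96-well plates, one dose, 48 hours. Percent growth reported; active if below 10.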 A number with no mark means an inactive call. Activity calls are given as the source filed them.

Test systems include NCI-H23 lung; NCI-H226 lung; NCI-H322M lung; HOP-62 NSCLC; NCI-H460 lung; HOP-92 NSCLC; NCI-H522 lung; A549/ATCC NSCLC; 786-0 renal; COLO 205 colon; DU-145 prostate; K-562 leukemia; MALME-3M melanoma; MDA-MB-231 breast; SF-268 CNS; SF-295 CNS; SF-539 CNS; UACC-257 melanoma; M14 melanoma.
What all share (experiment): NCI-60 one-dose screen, 48 h (100 = growth as untreated, 0 = no growth, -100 = all killed)
Holding throughout (conditions): 10 µM unless noted

On to `O=C1/C(=C/c2ccc(O)cc2)COc2ccc(-c3ccccc3)cc21`, for which the growth in the experiment with NCI-H23 lung was 95.9%; in the experiment on NCI-H226 lung it was 102%; in the experiment with NCI-H322M lung, 94.1%; in the experiment on HOP-62 NSCLC, 80.1%; with NCI-H460 lung, 66%; in the experiment with HOP-92 NSCLC, 84.5%. Moreover, the growth with NCI-H522 lung was 84.2%; in the experiment on A549/ATCC NSCLC it was 90.4%; in the experiment with 786-0 renal it was 21.4%; in the experiment on COLO 205 colon it was 90.7%; with DU-145 prostate, 59.7%; with K-562 leukemia it was 39.3%. For the same compound, the growth is 116% with MALME-3M melanoma; 94.6% with MDA-MB-231 breast; 69.1% in the experiment with SF-268 CNS; 89.8% with SF-295 CNS; 90.7% with SF-539 CNS; 92.7% in the experiment with UACC-257 melanoma. In the experiment with M14 melanoma, the growth was 86.6%.

Consider `CCCCCCCCN1C(=O)/C(=c2\sc3n(c2=O)C2C(NN=3)N(CC)C(=O)N2CC)c2ccccc21` (configuration not stated), for which the growth was 79.1% in the experiment on NCI-H23 lung; 91.9% in the experiment with NCI-H226 lung; 83% in the experiment on NCI-H322M lung; 47.3% in the experiment with HOP-62 NSCLC; 88% in the experiment on NCI-H460 lung; 62.7% in the experiment on HOP-92 NSCLC. In addition, the growth in the experiment with NCI-H522 lung is 66.6%; in the experiment on A549/ATCC NSCLC, 75.9%; with 786-0 renal it was 65.7%; in the experiment with COLO 205 colon it was 104%; in the experiment on DU-145 prostate it was 97.8%; in the experiment on K-562 leukemia, 92.6%. Besides, the growth in the experiment on MALME-3M melanoma is 82.6%; in the experiment with MDA-MB-231 breast, 71.5%; in the experiment on SF-268 CNS, 65.3%; with SF-295 CNS it was 73%; with SF-539 CNS, 59.9%; in the experiment with UACC-257 melanoma, 96.3%. The growth in the experiment with M14 melanoma was 95.4%.

Turning to `COc1cnccc1-c1nc2ccc3[nH]ncc3c2c2c1CCCC2`, the growth with NCI-H23 lung is 67.1%; in the experiment on NCI-H226 lung, 67%; with NCI-H322M lung it was 67.1%; with HOP-62 NSCLC, 61%; in the experiment with NCI-H460 lung it was 44.7%; in the experiment with HOP-92 NSCLC, 69.2%. Further, the growth in the experiment on NCI-H522 lung is 30.6%; in the experiment with A549/ATCC NSCLC, 47.6%; in the experiment with 786-0 renal, 49%; in the experiment on COLO 205 colon, 55.3%; in the experiment on DU-145 prostate, 62.7%; with K-562 leukemia, 42.2%. The growth with MALME-3M melanoma is 73.8%; with MDA-MB-231 breast it was 68.2%; in the experiment with SF-268 CNS, 61.3%; in the experiment with SF-295 CNS, 60.5%; with SF-539 CNS it was 35.7%; with UACC-257 melanoma, 87.5%. For the same compound, the growth with M14 melanoma was 46.3%.

As for `COc1ccc(C(=O)c2cc3c(N)c(C(=O)Nc4cccc(Br)c4C)sc3nc2C)cc1`, the growth was 27.4% in the experiment with NCI-H23 lung; 45.6% in the experiment on NCI-H226 lung; 52.6% in the experiment on NCI-H322M lung; 28.8% in the experiment on HOP-62 NSCLC; 5.88% (active) with NCI-H460 lung; 13.6% with HOP-92 NSCLC. The growth with NCI-H522 lung was -27.4% (active); in the experiment with A549/ATCC NSCLC it was 17.4%; in the experiment on 786-0 renal, 26.2%; in the experiment with COLO 205 colon, -40% (active); in the experiment with DU-145 prostate it was 8.9% (active); in the experiment on K-562 leukemia, 5.28% (active). Further, the growth in the experiment with MALME-3M melanoma is 51.8%; in the experiment on MDA-MB-231 breast, 13%; in the experiment on SF-268 CNS, 22.9%; in the experiment on SF-295 CNS it was 22.2%; with SF-539 CNS it was -15.3% (active); in the experiment on UACC-257 melanoma, 59%. Moreover, the growth with M14 melanoma is 7.09% (active).

As to `CC(=O)c1c(C)[nH]c(-c2nc3ccc(N4CCN(C)CC4)cc3[nH]2)c1-c1ccccc1`, the growth in the experiment with NCI-H23 lung was 53%; in the experiment on NCI-H226 lung, 55.2%; in the experiment on NCI-H322M lung, 41.6%; with HOP-62 NSCLC, 33.3%; in the experiment on NCI-H460 lung, 52.3%; in the experiment on HOP-92 NSCLC, 29.8%. Also, the growth in the experiment on NCI-H522 lung is 25.4%; in the experiment on A549/ATCC NSCLC, 38.1%; in the experiment on 786-0 renal, 85.9%; with COLO 205 colon, 16.1%; with DU-145 prostate, 59.7%; in the experiment on K-562 leukemia it was 24.7%. Further, the growth with MALME-3M melanoma is 23.7%; in the experiment with MDA-MB-231 breast, 32%; in the experiment with SF-268 CNS it was 53.6%; with SF-295 CNS, 38.1%; with SF-539 CNS, 24.9%; with UACC-257 melanoma it was 48.4%. Also, in the experiment on M14 melanoma, the growth is 94.7%.

Regarding `CN(Cc1ccccc1)c1nc(Cl)c(C2CC(c3ccc(Cl)cc3)=Cc3[nH][nH]c(=O)c32)s1` (configuration not stated), the growth in the experiment on NCI-H23 lung was 98.3%; in the experiment with NCI-H226 lung it was 97.1%; in the experiment with NCI-H322M lung it was 110%; with HOP-62 NSCLC it was 101%; in the experiment on NCI-H460 lung it was 92.7%; with HOP-92 NSCLC, 102%. For the same compound, the growth was 89.7% in the experiment with NCI-H522 lung; 107% in the experiment on A549/ATCC NSCLC; 89.4% with 786-0 renal; 124% with COLO 205 colon; 104% in the experiment with DU-145 prostate; 42.5% in the experiment on K-562 leukemia. The growth in the experiment on MALME-3M melanoma was 104%; with MDA-MB-231 breast, 113%; in the experiment with SF-268 CNS it was 92.1%; in the experiment on SF-295 CNS, 90.2%; in the experiment with SF-539 CNS it was 88.1%; with UACC-257 melanoma, 102%. Moreover, the growth in the experiment with M14 melanoma was 107%.

Regarding `CCN1C(=O)N(CC)C2C1NN=c1s/c(=C3\C(=O)Nc4ccccc43)c(=O)n12` (configuration not stated), the growth was 37.3% in the experiment on NCI-H23 lung; 93.2% in the experiment on NCI-H226 lung; 43.5% in the experiment on NCI-H322M lung; 5.9% (active) in the experiment on HOP-62 NSCLC; 9.09% (active) in the experiment with NCI-H460 lung; -4.18% (active) in the experiment on HOP-92 NSCLC. Further, the growth is 2.21% (active) in the experiment on NCI-H522 lung; 28.8% in the experiment with A549/ATCC NSCLC; 27.7% with 786-0 renal; -25.1% (active) in the experiment on COLO 205 colon; 14.9% with DU-145 prostate; 2.13% (active) in the experiment on K-562 leukemia. The growth in the experiment on MALME-3M melanoma is 19%; in the experiment on MDA-MB-231 breast, 25%; with SF-268 CNS, 67.1%; in the experiment with SF-295 CNS it was 8.72% (active); in the experiment on SF-539 CNS, -34.1% (active); with UACC-257 melanoma, 80.4%. Also, in the experiment with M14 melanoma, the growth was 20.1%.

For `COc1ccc(Cn2nc(-c3ccccc3)c3c2CCc2cnoc2-3)cc1`, the growth in the experiment on NCI-H23 lung was 60.3%; in the experiment on NCI-H226 lung it was 105%; with NCI-H322M lung, 101%; in the experiment on HOP-62 NSCLC, 83.5%; in the experiment with NCI-H460 lung, 80.5%; in the experiment on HOP-92 NSCLC, 61.1%. Moreover, the growth in the experiment with NCI-H522 lung was 70.3%; in the experiment with A549/ATCC NSCLC, 69.4%; in the experiment with 786-0 renal, 79.4%; in the experiment with COLO 205 colon it was 88.6%; in the experiment on DU-145 prostate, 96.9%; in the experiment on K-562 leukemia, 36.3%. Moreover, the growth is 109% in the experiment on MALME-3M melanoma; 55.6% in the experiment with MDA-MB-231 breast; 81% in the experiment with SF-268 CNS; 59.5% in the experiment on SF-295 CNS; 85.4% with SF-539 CNS; 90.9% in the experiment with UACC-257 melanoma. The growth in the experiment on M14 melanoma was 89.2%.
